Data published in PubChem BioAssay.
Activity calls are given as the source filed them.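 The calls were made as follows, unless noted: active = inhibition above 20% together with a positive visual image hit; inconclusive = visual image hit but inhibition not above 20%; inactive = no visual image hit.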

How the values were obtained:
[1] = inhibitors of TNFa-induced NFkB p65 translocation, primary screen, imaging, HUVEC, MLSMR starter and 10KST1 sets (AID 438); details: HUVEC TNFa-induced p65 nuclear translocation; cell count: measured here: nuclei count (cytotoxicity indicator), at 2.08 µM; inhibition: at 2 µM, stronger effect = higher value, 0% TNFa-plus-vehicle, 100% no-TNFa wells;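 also: compound added about 3h40 before a 20 min TNFalpha stimulation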;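 as to inhibition: signal is the nuclear over cytoplasmic p65 intensity ratio per well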
[2] = reduction of polyQ htt aggregates in cells – imaging, exon1htt(103Q)mCFP cells, high-content imaging, primary screen (AID 483;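 active = visual image review flags a hit and inhibition of aggregation exceeds 20%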;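 also: compound exposure lasted 3 days before fixation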;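 as to nuclei count: percent of the per-plate median nuclei count of sample wells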); details: exon1htt(103Q)mCFP cell line, aggregate imaging, at 2 µM; inhibition of aggregation: stronger effect = higher value; nuclei count: measured here: cell count, toxicity
[3] = endothelial E-selectin expression blockers – imaging, HUVEC, immunofluorescence, MLSMR starter and 10KST1 sets, primary screen (AID 487;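 active = visually confirmed hit in the image check and inhibition above 20%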;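 as to inhibition: signal is fraction of cell area covered by stained E-selectin grains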;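 as to nuclei count: 100% = median nuclei count of all wells on the same plate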); details: HUVEC TNFalpha-induced E-selectin immunofluorescence imaging, at 2 µM; inhibition: stronger effect = higher value; nuclei count: measured here: cell number, toxicity
[4] = biological target: Voltage-gated potassium channel subunit beta-2 (Rattus norvegicus) (UniProt P62483); test: inhibitors of rat Kvbeta2 reductase activity – biochemical, NADPH fluorescence, primary screen (AID 622;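 active = fluorescence slope higher than the sample average by over 3 SD, cut at about -0.22 in these data, passing the limit was not always enough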;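 also: slope of raw intensity against log time taken from 70 to 1610 s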); details: recombinant KvBeta, 4-cyanobenzaldehyde reduction, at 10 µM, stronger effect = higher value
[5] = biological target: Voltage-gated potassium channel subunit beta-2 (Rattus norvegicus) (UniProt P62483); test: enhancers of rat Kvbeta2 NADPH turnover – biochemical, NADPH fluorescence, primary screen (AID 623;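 active = NADPH fluorescence slope more negative than the mean of all samples by about 3 SD, 99.7% confidence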;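 also: fluorescence intensity change per second fitted from 20 to 320 s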); details: Recombinant KvBeta, NADPH fluorescence decrease slope, 10 min; at 10 µM; stronger effect = lower value
[6] = biological target: Muscarinic acetylcholine receptor M4 (Homo sapiens) (UniProt P08173); test: M4-linked GIRK flux change, two-sided – cell-based, HEK293 M4/GIRK, thallium flux, BTC-AM, M4 allosteric agonist project, primary screen (AID 625;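 active = fluorescence slope after compound addition differing from the mean of all tested samples at 99.7% confidence, mostly higher but some lower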;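 also: thallium influx through GIRK channels coupled to M4 in HEK293 cells with BTC-AM dye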); details: at 10 µM, actives lie on both sides
[7] = blockers of RIG-like receptor reporter activation – cell-based, Sendai virus stimulus, luciferase, 10K MLSCN set, TLR/RLR signaling modifier project, primary screen (AID 602276;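 active = inhibition at or above 50% at 10 µM; inactive = inhibition below 50%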;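 also: firefly luciferase from ISG56 promoter only with Renilla not read in this screen; 0% = Sendai virus plus DMSO and 100% = medium plus DMSO without virus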); details: HEK293 RL24 IRF3 luciferase reporter, at 10 µM, stronger effect = higher value
[8] = TLR3 IRF3 reporter activation blockers – cell-based, poly I:C stimulus, luciferase, 10K MLSCN set, primary screen (AID 602277;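 active = inhibition of the reporter signal at or above 50%; inactive = inhibition below 50%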); details: HEK293-TLR3 RL24 IRF3 luciferase reporter, at 10 µM, stronger effect = higher value

Muscarinic acetylcholine receptor M4 (Homo sapiens), sequence (P08173 whole entry, looked up): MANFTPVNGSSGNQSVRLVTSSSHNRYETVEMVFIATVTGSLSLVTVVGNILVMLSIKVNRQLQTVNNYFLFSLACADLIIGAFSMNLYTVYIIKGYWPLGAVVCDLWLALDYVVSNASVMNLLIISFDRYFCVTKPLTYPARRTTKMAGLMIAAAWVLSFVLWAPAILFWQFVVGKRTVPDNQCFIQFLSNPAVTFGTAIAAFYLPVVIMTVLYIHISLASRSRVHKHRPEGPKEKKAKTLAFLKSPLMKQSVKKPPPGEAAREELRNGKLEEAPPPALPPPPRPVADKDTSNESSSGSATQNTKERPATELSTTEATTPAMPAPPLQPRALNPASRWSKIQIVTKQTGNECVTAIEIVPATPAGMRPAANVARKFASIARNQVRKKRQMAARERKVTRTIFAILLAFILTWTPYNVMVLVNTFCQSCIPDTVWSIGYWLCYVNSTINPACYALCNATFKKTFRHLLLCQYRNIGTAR
Voltage-gated potassium channel subunit beta-2 (Rattus norvegicus), sequence (P62483 whole entry, looked up): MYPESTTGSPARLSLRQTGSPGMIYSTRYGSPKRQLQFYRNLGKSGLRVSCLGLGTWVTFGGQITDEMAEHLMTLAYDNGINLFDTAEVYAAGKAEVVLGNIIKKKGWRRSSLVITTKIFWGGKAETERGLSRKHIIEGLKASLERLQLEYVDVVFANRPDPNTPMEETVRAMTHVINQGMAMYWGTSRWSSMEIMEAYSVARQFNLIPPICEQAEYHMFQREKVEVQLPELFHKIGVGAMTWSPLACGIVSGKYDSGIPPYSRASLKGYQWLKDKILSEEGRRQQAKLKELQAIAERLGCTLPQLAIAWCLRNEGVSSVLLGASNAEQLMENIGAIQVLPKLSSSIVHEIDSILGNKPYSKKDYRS

| Compound | cell count [1] | inhibition [1] | inhibition of aggregation [2] | nuclei count [2] [%] | inhibition [3] | nuclei count [3] [%] | fluorescence slope [4] | NADPH fluorescence slope [5] | fluorescence slope [6] | inhibition [7] | inhibition [8] |
| --- | --- | --- | --- | --- | --- | --- | --- | --- | --- | --- | --- |
| O=C(NC1CCCCC1)C(c1ccco1)N(Cc1cccnc1)C(=O)C1COc2ccccc2O1 (centres undefined) | 509 | -13.1% (inactive) | -14.5% (inactive) | 111 | -4.6% (inactive) | 198 | -0.607 (inactive) | -1e-05 (inactive) | 0.00322 (inactive) | 22.1% (inactive) | 35.6% (inactive) |
| CC(=O)c1cccc(NC(=O)c2ccc(NS(C)(=O)=O)cc2)c1 | 486 | -8.9% (inactive) | 9% (inactive) | 94.4 | 32.6% (inactive) | 98.5 | -0.444 (inactive) | -5.1e-05 (inactive) | 0.00538 (inactive) | 12.2% (inactive) | 15.9% (inactive) |
| COc1ccccc1Nc1nc(N)nc(CN2CCN(c3ccccc3F)CC2)n1 | 561 | -12.1% (inactive) | -5.7% (inactive) | 97.3 | 25.3% (inactive) | 97.6 | -0.571 (inactive) | -2.2e-05 (inactive) | 0.00301 (inactive) | -5.08% (inactive) | -10.4% (inactive) |
| O=C(Nc1nc2ccc(S(=O)(=O)N3CCCC3)cc2s1)C1CCCO1 (centres undefined) | 504 | -12.6% (inactive) | -7.9% (inactive) | 55.6 | 28.1% (inactive) | 93.1 | -0.455 (inactive) | -4.6e-05 (inactive) | 0.00425 (inactive) | 14.9% (inactive) | 15.2% (inactive) |
| c1ccc2c(c1)ccc1nnc(-c3ccc4c(c3)OCO4)n12 | 338 | -1.7% (inactive) | 18.1% (inactive) | 87.8 | -25.6% (inactive) | 108 | -0.58 (inactive) | 1.5e-05 (inactive) | 0.00599 (inactive) | -1.33% (inactive) | 25.4% (inactive) |
| Cc1cc(C)c2c(=O)[nH]c(=O)n(Cc3ccccc3)c2n1 | 303 | 20% (inactive) | -9.7% (inactive) | 114 | 0.6% (inactive) | 103 | -0.53 (inactive) | 2.6e-05 (inactive) | 0.00637 (inactive) | 16.5% (inactive) | 27.4% (inactive) |
| COC(=O)c1oc2ccc(Br)cc2c1NC(=O)CN1CCN(C)CC1 | 240 | 6% (inactive) | -3.2% (inactive) | 94.6 | 30.2% (inactive) | 85.6 | -0.589 (inactive) | 1.6e-05 (inactive) | 0.00465 (inactive) | 1.64% (inactive) | 6.76% (inactive) |
| O=C(Nc1cccc(C(F)(F)F)c1)c1cccnc1N1CCCC1 | 360 | 4.5% (inactive) | -13% (inactive) | 105 | -32.4% (inactive) | 118 | -0.531 (inactive) | 2.1e-05 (inactive) | 0.00477 (inactive) | 16.2% (inactive) | 28.2% (inactive) |
| O=C(c1ccco1)N1CCN(c2c(-c3ccccc3)c3cc(Cl)ccc3[nH]c2=O)CC1 | 603 | 2.1% (inactive) | -2.2% (inactive) | 119 | -72.2% (inactive) | 118 | -0.456 (inactive) | 2.5e-05 (inactive) | 0.00537 (inactive) | 24.2% (inactive) | 25.7% (inactive) |
| COc1ccc(-c2nc(N)nc(C)c2Oc2ccccc2Br)c(O)c1 | 382 | 6.9% (inactive) | -14% (inactive) | 100 | -64.3% (inactive) | 85.6 | -0.496 (inactive) | 6e-05 (inactive) | 0.00571 (inactive) | 10.9% (inactive) | 53% (active) |
| CC(C)c1ccc(NC(=O)C2CC(=O)N(C(C)C)C2)cc1 (centres undefined) | 232 | -2.3% (inactive) | 21% (inactive) | 81.7 | -44.3% (inactive) | 108 | -0.558 (inactive) | -6.2e-05 (inactive) | 0.0102 (inactive) | 12.8% (inactive) | -37.1% (inactive) |
| CC(C)(C)N(Cc1cc2ccccc2[nH]c1=O)C(=O)C1CCCCC1 | 510 | -1.4% (inactive) | -4.5% (inactive) | 110 | 4% (inactive) | 95.6 | -0.455 (inactive) | -7.9e-05 (inactive) | 0.00597 (inactive) | -3.62% (inactive) | 9.15% (inactive) |
| C/C(N)=C(\C#N)C(=O)NCCc1ccccn1 | 326 | -1.7% (inactive) | -11.6% (inactive) | 106 | -26.9% (inactive) | 102 | -0.613 (inactive) | 2e-05 (inactive) | 0.00369 (inactive) | 7.83% (inactive) | 13.8% (inactive) |
| Cc1ccc(-n2nnnc2SCC(=O)N2CCc3ccccc3C2)cc1 | 526 | -10.2% (inactive) | -6.8% (inactive) | 104 | -28.6% (inactive) | 148 | -0.49 (inactive) | 8.4e-07 (inactive) | 0.00503 (inactive) | 8.66% (inactive) | 11% (inactive) |
